# Most compounds without a hit are left out; they make up all but 17% or so of the library.
# ClpP mod: qHTS Assay for Activators of ClpP; AID 651965, 2013; purified B. subtilis ClpP, FRET peptide cleavage, 20 min; Potency, µM (series often up to 57.5 µM); actives 1.9% (n = 340,000); active = well fitted falling curve with a large enough effect; inconclusive = small, poorly fitted or top-dose-only effect; inactive = no such curve, though single readings can be large or run the other way; also: the source files actives as falling curves though it sought activators and does not explain the sign; nearly all actives have a fitted effect of over 65% in size
#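 Buffer: 100 mM Tris/HCl pH8, 100 mM KCl, 0.05% low protease BSA, 2.5% glycerol, 0.01% Tween-20. ClpP 10 microg/mL final; 20 min RT; delta FRET normalized to ADEP and DMSO controls.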
# DT40 TDP1 no CPT: qHTS for Inhibitors of human tyrosyl-DNA phosphodiesterase 1 (TDP1): qHTS in cells in absence of CPT | DT40 Tdp1-/- hTDP1 cells, no CPT, ATP luminescence, 48 h | Potency, µM (titrated, usually from 46.2 µM), actives largely listed as inhibitors | actives 15% (n = 420,000); also: nearly all actives have a fitted effect of over 55% in size
#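 Seeded 400 DT40-hTDP1 cells/well (vehicle DMSO, no 20 nM CPT); pinned compounds; ≥48 hr at 37 °C; CellTiter-Glo luminescence as viability measure.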
# TDP1 cell CPT: growth inhibition of DT40 Tdp1-/-;hTDP1 cells with camptothecin (screen for TDP1 inhibitors) | chicken DT40 Tdp1-/-;hTDP1 cells + 20 nM CPT, ATP luminescence, 48 h | Potency, µM (series often up to 46.2 µM), usual class: inhibitors | actives 12% (n = 420,000) | AID 686979; also: nearly all actives have a fitted effect of over 55% in size
#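 Chicken DT40 Tdp1-/- cells complemented with human TDP1, 400 cells/well, exposed to compounds plus 20 nM camptothecin for at least 48 h at 37 C; viability read as ATP content by CellTiter-Glo luminescence.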
# TDP1 block: inhibitors of human tyrosyl-DNA phosphodiesterase TDP1; Q9NUW8; recombinant TDP1, AlphaScreen DNA substrate cleavage; Potency, µM (doses to about 130 µM), hits mostly inhibitors; actives 0.28% (n = 350,000); AID 485290; also: nearly all actives have a fitted effect of over 40% in size
# Target sequence (Q9NUW8 whole entry, looked up): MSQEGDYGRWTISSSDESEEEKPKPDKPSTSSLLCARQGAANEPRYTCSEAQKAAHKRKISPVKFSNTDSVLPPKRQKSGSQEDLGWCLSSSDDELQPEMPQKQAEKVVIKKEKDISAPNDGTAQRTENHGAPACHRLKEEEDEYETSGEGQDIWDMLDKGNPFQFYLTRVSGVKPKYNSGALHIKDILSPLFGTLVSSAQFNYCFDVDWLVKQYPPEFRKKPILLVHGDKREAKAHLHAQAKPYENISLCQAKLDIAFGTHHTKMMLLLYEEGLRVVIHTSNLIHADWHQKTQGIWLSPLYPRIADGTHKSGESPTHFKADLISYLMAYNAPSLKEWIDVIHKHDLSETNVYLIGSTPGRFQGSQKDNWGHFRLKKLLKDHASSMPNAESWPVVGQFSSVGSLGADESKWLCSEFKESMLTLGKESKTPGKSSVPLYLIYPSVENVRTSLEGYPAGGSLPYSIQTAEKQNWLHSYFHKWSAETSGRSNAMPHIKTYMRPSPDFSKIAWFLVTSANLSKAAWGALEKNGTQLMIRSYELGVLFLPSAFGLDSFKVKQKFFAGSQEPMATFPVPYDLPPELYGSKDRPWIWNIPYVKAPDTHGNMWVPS
#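 Enzyme-compound mixtures sat 15 min at room temperature, followed by a 5 min reaction with 15 nM final substrate and 10 min with AlphaScreen beads. Recombinant human Tdp1 was used at 1 nM final.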
# Hits are given with their value; - = inactive; ? = inconclusive; . = no result given; [ ] = another dose, or the depositor's remark. Unless noted, calls follow the shape of the dose curve; as a rule, active = well fitted curve in the direction sought with a large enough effect; inconclusive = small, poorly fitted or top-dose-only effect, or another doubt; inactive = no such curve, though single readings can be large; an effect the other way counts as inactive or inconclusive.
SMILES,ClpP mod,DT40 TDP1 no CPT,TDP1 cell CPT,TDP1 block
Cc1cc2cc(NC(=O)c3ccco3)ccc2[nH]1,-,-,-,-
Cn1nc(C(=O)Nc2cccc(S(=O)(=O)N3CCOCC3)c2)c2ccccc2c1=O,-,-,-,-
Cc1cc(C)c(C#N)c(N2CCOCC2)n1,25µM,-,-,-
Nc1ncnc2c1ncn2[C@@H]1O[C@H](CNC(=O)[C@@H](N)Cc2ccc(C(=O)c3ccccc3)cc2)[C@@H](O)[C@H]1O,-,-,-,.
CS(=O)(=O)N1CCN(c2ccc([N+](=O)[O-])c(NCc3ccc(Cl)cc3)c2)CC1,-,18.4µM,25.9µM,-
COC(=O)c1ccc(C(C(=O)NC2CCCCC2)N(C(=O)Cc2cccs2)C2CC2)cc1 (centres undefined),-,10µM,8.2µM,-
Cn1nc(C(=O)Nc2cccc(S(=O)(=O)N3CCCC3)c2)c2ccccc2c1=O,-,?,?,-
CCN(CC)CCCN(C(=O)c1ccco1)c1nc(-c2ccc(C)cc2)cs1,-,?,18.4µM,-
CC1CCN(C(=O)CSc2nc(C3CC3)nc3ccccc23)CC1,.,?,?,-
CC[C@@H]1OC(=O)[C@@H](C)[C@H](O[C@H]2C[C@@](C)(OC)[C@@H](O)[C@H](C)O2)C(C)[C@H](O[C@H]2O[C@@H](C)C[C@@H](N(C)C)[C@@H]2O)[C@@](C)(O)C[C@H](C)C(=O)[C@@H](C)[C@H](O)[C@@]1(C)O (some centres undefined),.,-,-,-
Cc1ccccc1CNC(=O)c1ccc(CS(=O)Cc2ccc(Cl)cc2)o1 (centres undefined),-,?,?,-
O=C1COc2ccc(S(=O)(=O)CCC(=O)N3CCN(c4cccc(Cl)c4)CC3)cc2N1,-,18.4µM,10.3µM,-
O=C1CCc2cc(Cl)c(S(=O)(=O)Nc3ccc(Cl)c(Cl)c3)cc2N1,.,.,.,-
COc1ccc(C(=O)c2c(-c3ccc(OC)cc3)oc3ccc(-c4ccc(OC)nc4)cc23)cc1,15.8µM,?,?,.
CC(=O)Nc1ccc(S(=O)(=O)NCc2ccncc2)cc1,.,9.2µM,9.2µM,-
COc1ccc(-c2nc3cc(C)ccc3cc2CN(C(=O)c2csc(C)n2)C2CC2)cc1OC,.,-,-[9.04 µM],.
CCc1nc(N)nc(N)c1-c1ccc(N(C)Cc2ccccc2)c([N+](=O)[O-])c1,-,0.651µM,4.61µM,.
C=CC[C@H](CC(=O)NCCO)C(=O)N[C@H](COC(=O)[C@@H](CC=C)Cc1ccc(F)cc1)C(C)(C)C,-,18µM,?,-
O=[N+]([O-])c1ccc(Cl)c(/C=N/n2c(COc3ccccc3)n[nH]c2=S)c1,-,21µM,18µM,-
CCNc1nc(SCC(=O)Nc2ccc(Cl)c(Cl)c2)nc(N2CCOCC2)n1,.,18.4µM,?,-
O=C(C1CCC(CNS(=O)(=O)c2cccs2)CC1)N1CCCCC1 (centres undefined),-,?,-,-
CSCC[C@H](NC(=O)OC(C)(C)C)C(=O)N/N=C/c1cccc2cccnc12,.,21µM,26µM,-
Cc1nc2ccn(Cc3cccs3)c(=O)c2cc1C(=O)Nc1ccccc1,-,?,?,-
O=C(NCCO)Nc1ccc2nc(-c3ccco3)c(-c3ccco3)nc2c1,.,.,.,-
COC(=O)c1nc(-c2ccccc2)nc(-c2ccccc2)c1C(=O)OC,.,-,-,.
SMILES,ClpP mod,DT40 TDP1 no CPT,TDP1 cell CPT,TDP1 block
Cc1ccc(OCc2cc(C(=O)NCC(C)(C)N3CCOCC3)no2)cc1C,-,?,?,-
Cc1cc(C)c(Cn2c3ccccc3c3cnn(CC(=O)NCCCc4ccccc4)c(=O)c32)c(C)c1,?,21µM,18µM,-
COc1ccc(Br)cc1S(=O)(=O)NCCc1cccs1,-,-,-,-
C=CCN1C(=O)c2ccc(C(=O)N(CC)CC(=O)Nc3c(F)cccc3F)cc2C1=O,-,-,-,-
CC1(C(=O)Nc2nnc(SCc3ccccc3)s2)Cc2ccccc2C(=O)O1 (centres undefined),-,?,?,-
Cc1cccc(OCCCCc2c(C)n[nH]c2C)c1C,-,?,12µM,-
CC(=O)c1cn(CC(=O)Nc2ccc(C)cc2C)c2ccccc12,-,5.8µM,5.17µM,-
Cc1cc(C)c2c(=O)cc(CSc3nnc(COc4ccccc4C)n3C)[nH]c2c1,-,?,?,-
COc1ccc(NC(=S)N(CCCN2CCCC(C)C2)Cc2cccs2)cc1 (centres undefined),.,29µM,?,-
COc1ccc(NS(=O)(=O)c2ccc(Cl)c(NC(=O)c3ccccc3F)c2)cc1,-,?,?,-
CC1CCN(C(=O)CSc2nc3ccccc3nc2Cc2ccccc2)CC1,-,10µM,15µM,-
CCc1[nH]nc2c1C1(CCN(C(=O)OCc3ccccc3)CC1)C(C#N)=C(N)O2,-,-,?,-
CCc1ccc(OC(C)C(=O)N2CCC(c3nc4ccccc4s3)CC2)cc1 (centres undefined),-,16µM,18µM,-
Cn1cc(C(=O)NC2CCCCC2)c(=O)c2cc(S(=O)(=O)N3CCOCC3)ccc21,-,-,-,-
CC1CCCCC1NS(=O)(=O)c1ccc(S(=O)(=O)NCc2ccncc2)cc1 (centres undefined),-,7.3µM,6.5µM,-
CCOc1c(N2CCOCC2)c(=O)c1=O,.,-,-,-
COc1ccc(C(=O)/C=C/c2ccc(OC3CSC3)cc2)cc1OC,-,18µM,?,-
COc1ccccc1CN1CCN(C(CC(C)C)c2nnnn2Cc2cccs2)CC1 (centres undefined),-,?,18µM,-
Cc1c(Cl)ccc2c(C(=O)NCCN3CCCCC3)cc(-c3ccccn3)nc12,.,9.2µM,?,-
Cc1c(C(=O)NCC(C)(C)N2CCOCC2)cnn1-c1ncc2c(n1)-c1ccccc1CCC2,.,-,-,.
CN1CCOCCOc2ccccc2OCCOCC1,-,-,-,.
NC(=O)c1ccc(NC(=O)COC(=O)CC2Sc3ccccc3NC2=O)cc1 (centres undefined),-,-,-,-
COc1cccc(-c2sc3ccc(OC)cc3c2C#CC2(O)CCCCC2)c1,-,23µM,?,-
COCCn1c(=O)c2c(nc3n2CCCN3CCc2ccc(OC)c(OC)c2)n(C)c1=O,.,?,-,.
Cc1cc(=O)[nH]c(N/N=C/c2c(F)c(F)c(F)c(F)c2F)n1,-,-,-,.
CCC[C@@H]1C[C@@]1(CCC)C(NC(=O)c1ccco1)c1ccc(Cl)cc1 (some centres undefined),.,.,.,-
CC(C)c1ccc(NC(=O)N2CCc3nc(NCc4cccc(Oc5ccccc5)c4)ncc3C2)cc1,-,16µM,?,.
COc1ccc(NC(=O)COC(=O)c2cc([N+](=O)[O-])ccc2N2CCOCC2)cc1,-,-,-,-
O=C(NCC(c1ccco1)N1CCCC1)c1cc(S(=O)(=O)N2CCOCC2)ccc1Cl (centres undefined),-,-,-,-
CC(C)(C)c1ccccc1NC(=O)CSc1nc(-c2cccs2)cc(C(F)(F)F)n1,?,?,21µM,-

# Screening data (PubChem)
